Source: PubChem BioAssay
This excerpt belongs to a sample that is enriched for hits.
Dicer processing: human Dicer pre-microRNA cleavage inhibition | Q9UPY3 | cat-ELCCA pre-miR-21 Dicer processing, chemiluminescence; stronger effect = higher value | z-score at 25 µM | 47,000 compounds, 6% hits; in the data active means z-score above about 3, passing the limit was not always enough;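 further: higher signal means more uncleaved substrate so more Dicer inhibition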
Large screens that a line does not name were inactive.

C=CCN(c1ccccc1C(=O)NCC(=O)O)S(=O)(=O)c1cccc(C)c1	none
COC(=O)CSc1nc(N)nc(C)c1Cl	none
Cc1ccc(-c2nnc(-c3ccc(Br)cc3)o2)cc1	Dicer processing 3.8
CC(C)C(N)C(O)(c1ccccc1)c1ccccc1 (stereo unspecified)	Dicer processing 3.9
O=C1Nc2ccccc2/C1=C/c1ccc2nsnc2c1	none
CCN(CC)C(=O)CN(C#N)c1nc(C)cc(C)n1	none
CC1(C)CC(=O)C2=C(C1)Nc1ccccc1NC2c1ccc(O)c(O)c1 (stereo unspecified)	none
CC1CCc2sc3ncnc(N4CCN(CCO)CC4)c3c2C1 (stereo unspecified)	none
COc1ccc(Nc2nc(C)c3c(n2)CC(C)CC3=O)cc1 (stereo unspecified)	none
COC(=O)c1c(NC(=O)c2nc3ncccn3n2)sc2c1CCCC2	none
C=CCc1cc(C(=O)N2CCCC2)ccc1O	none
Cc1ccc(S(=O)(=O)Cc2csc(N3CCOCC3)n2)cc1	none
C=CCN1C(=O)C2(/C(=C(/O)c3ccc(F)cc3)C(=O)C(=O)N2CCN(C)C)c2ccccc21 (stereo unspecified)	Dicer processing 3.9
O=C(O)c1cccc(S(=O)(=O)Nc2ccc3oc(=O)sc3c2)c1	none
O=C1CC(c2ccccc2)CC(O)=C1C=Nc1ccccc1Cl (stereo unspecified)	none
CCc1ccc(Oc2nc3c(c(=O)n(C)c(=O)n3C)n2Cc2ccccc2Cl)cc1	none
Cn1c(=O)c2c(nc(Cl)n2Cc2ccccc2Cl)n(C)c1=O	none
O=C(O)CC12CC3CC(Br)(CC(Br)(C3)C1)C2	none
Nc1cc(-c2csc(-c3cccnc3)n2)nn1-c1ccc(Cl)cc1	none
Cn1c(NCCCO)nc2c1c(=O)n(Cc1ccc(Cl)cc1)c(=O)n2C	none
COC(=O)CSc1cc(C)nc(NC(C)=O)n1	none
Cc1ccc(O)c(C2Nc3c(C)cccc3-c3cc(C)nn32)c1 (stereo unspecified)	Dicer processing 5.72
CCCC12CN3CC(CCC)(CN(C1)C3c1ccc([N+](=O)[O-])o1)C2=O (stereo unspecified)	none
CCN1C(=O)C2(/C(=C(/O)c3ccc(OC)c(C)c3)C(=O)C(=O)N2CCCN(C)C)c2ccccc21 (stereo unspecified)	none
CCN(CC)c1ccc(Nc2nc(-c3ccc(O)cc3O)cs2)cc1	none
Cc1ccc(S(=O)(=O)NCCCN(C)C)cc1	none
CCSCCOC(=O)C1=C(C)NC2=C(C(=O)CCC2)C1c1ccc(OC)cc1OC (stereo unspecified)	none
N#Cc1c(-c2ccccc2)nc(SCc2ccccc2)[nH]c1=O	none
CCN(CC)C(=O)Cn1cc(C(=O)c2cccs2)c2ccccc21	none
COc1c(Cl)cc(Cl)c(OC)c1C(=O)NC(=O)Nc1c(C)cccc1Cl	none
O=C(Cn1c(=O)sc2ccccc21)N1CCN(c2ccccc2)CC1	none
Cc1cc2n(n1)C(c1ccsc1)Nc1ccccc1-2 (stereo unspecified)	none
CC(C)CCSc1nc(N2CCCC2)c2c(c1C#N)CC(C)(C)OC2	Dicer processing 3.1
Nc1c(C(=O)N/N=C/c2cccs2)oc2nc(-c3ccccc3)cc(-c3ccccc3)c12	none
Nc1nonc1C(=O)NCCNC(=O)c1cccc(Br)c1	Dicer processing 5.2
CC(=NCc1ccccc1)c1c(C)cc(C)cc1O	none
O=C(c1ccc(F)cc1F)C1CCN(S(=O)(=O)c2ccc(F)cc2F)CC1	none
O=C(Oc1ccc2c(c1)oc(=O)c1ccccc12)c1ccccc1	none
COc1ccc(N2C(=O)CSC2=O)cc1	none
NC(=O)Cc1nc(-c2ccc(Br)cc2)cs1	Dicer processing 3.2
O=C(c1cc2n(n1)C(C(F)(F)F)CC(c1ccco1)N2)N1CCN(c2ccccn2)CC1 (stereo unspecified)	none
O=C(NNC1=NCCN1Cc1ccccc1)c1cccc(Cl)c1	none
CCOC(=O)c1c(NC(=O)Nc2cccc(Cl)c2)sc(C)c1-c1ccccc1	none
O=C(Nc1cccc(C(F)(F)F)c1)Nc1cnn2c(C(F)(F)F)cc(C(F)(F)F)nc12	none
Cc1nnc(SCc2cc(=O)n3c(nc4ccccc43)[nH]2)s1	none
COc1ccccc1-c1coc2cc(OCC(=O)OC3CCCCC3)ccc2c1=O	none
Cc1csc2c(=O)n(CCN3CCSCC3)c(=O)[nH]c12	Dicer processing 5.9
CC(=O)NNC(=O)C(C)n1nnc(-c2cc(C(F)(F)F)cc(C(F)(F)F)c2)n1 (stereo unspecified)	none
Clc1ccc(C2N(Cc3ccccc3)CCC3CCCCN32)cc1 (stereo unspecified)	none
CCN1C(=O)c2cccc3c(NC(=O)c4ccccc4C)ccc1c23	none
CC1CCC(C(C)C)C(NCc2ccccc2)C1 (stereo unspecified)	none
CC(CN1CCN(Cc2ccccc2)CC1)N(C(=O)C1CCC1)c1ccccn1 (stereo unspecified)	none
O=C(O)CCSc1nnc(-c2ccccc2)o1	none
Nc1nc(-c2ccc(Cl)cc2)nn1S(=O)(=O)c1ccccc1	none
Cc1ccc(O)c(C2=NN3C(C2)c2ccccc2OC3C(C)C)c1 (stereo unspecified)	none
Cc1cc(=O)[nH]c(SCc2ccccc2Cl)n1	none
Oc1ccc2ccccc2c1C1Nc2ccccc2-n2cccc21 (stereo unspecified)	none
Cc1csc(-c2nc(-c3ccc(C(C)(C)C)cc3)no2)c1	none
O=C(CSc1nc(-c2cccs2)cc(C(F)(F)F)n1)Nc1cccnc1	none
C[C@H](Nc1ncnc2sc3c(c12)CCCC3)c1ccccc1	none
Cc1nn(C)c(Cl)c1S(=O)(=O)Nc1ccc(Oc2ccc(F)cc2)cc1	Dicer processing 3.2
COc1ccc(OC)c(C2CC(c3ccc(OC)c(OC)c3)=NN2S(=O)(=O)c2ccccc2)c1 (stereo unspecified)	none
N#Cc1c(-c2ccc(Cl)cc2)[nH]c(SCc2ccccc2)nc1=S	Dicer processing 3.5
COc1ccccc1C1Nc2ccccc2NC2=C1C(=O)CC(c1ccc(Cl)cc1)C2 (stereo unspecified)	Dicer processing 4.3
CN(C)S(=O)(=O)c1ccc(/C(O)=C2\C(=O)C(=O)N(CCN3CCOCC3)C2c2ccco2)cc1 (stereo unspecified)	none
CC1=C(C(=O)OCCc2ccccc2)C(c2ccsc2)C2=C(CCCC2=O)N1 (stereo unspecified)	Dicer processing 3.8
CC(C)CNC(=O)Cn1nc(C(F)(F)F)c2c1CCCC2	none
Nc1ccccc1NC(=O)c1ccccc1O	none
CSc1nnc(-c2ccc(Br)cc2)o1	none
CC(C)NC(=O)CSc1nccc(-c2cccs2)n1	none
CCOC(=O)c1c(Nc2c(C)cccc2C)sc(C(=O)c2ccc(Br)cc2)c1N	none
COC(=O)COC(=O)c1ccc(Oc2nc(N(C)C)nc(N(C)C)n2)cc1	none
O=C(CSc1nc(-c2ccccc2)cn1-c1ccccc1)NC(=O)Nc1ccccc1	Dicer processing 3.38
CCc1nnc2sc(-c3ccc(N)cc3)nn12	Dicer processing 3.4
CC12CN3CC(C)(CN(C1)C3c1ccc(F)cc1)C2 (stereo unspecified)	none
Cc1nnsc1C(=O)Nc1cc(-c2ccccc2)nn1C	none
Cc1csc2sc(C(=O)CC(=O)C(F)(F)F)c(C)c12	none
COc1ccc(NC(=O)CCC(=O)O)cc1OC	Dicer processing 3.7
COC(=O)c1ccc(S(=O)(=O)N2CCCCCC2)n1C	none
C=CCOc1ccc(/C(O)=C2/C(=O)C(=O)N(CCCOC)C23C(=O)N(C)c2ccccc23)cc1 (stereo unspecified)	Dicer processing 3.6
